# L major viab – Leishmania major promastigote growth inhibition, primary screen. Leishmania major promastigotes, resazurin fluorescence viability. inhibition, % at 10 µM. 200,000 tested, 9% active. AID 1063, 2008; in the data active means inhibition above about 50%;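 further: promastigotes grown with compound for 44 hours at 28 °C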
# CHOP inh – inhibitors of CHOP promoter induction, primary screen, cell-based, unfolded protein response, luciferase reporter | CHO-K1 CHOP-promoter luciferase, tunicamycin-induced, 15-18 h | inhibition, % at 10 µM | 220,000 tested, 3.8% active | AID 2732, 2010;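 active means compounds that reduced the stress-induced luciferase reporter signal by more than about 70% of percent inhibition, limit read from the data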
# RAM inhibit – inhibitors of the yeast RAM network, primary screen, dse1pr::URA3 reporter, 5-FOA selection. S. cerevisiae dse1pr::URA3 reporter, 5-FOA growth OD615, 2 d; analog-sensitive cbk1-as2 kinase mutant strain. inhibition, % at 50 µM. 190,000 tested, 1.8% active;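 active means inhibition above a set limit, 3 SD over mean compound inhibition, cut at about 8.4% in these data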;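 further: inhibition rescues growth on 5-FOA so higher OD means more RAM inhibition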
# WT yeast gro inh – growth inhibition of WT strain, primary screen, mitochondrial fusion inhibitor project, WT and mutant strains, chemical genetic. mitochondrial fusion phenotypic screen. inhibition, % at 10 µM. 190,000 tested, 2.1% active; in the data active means inhibition above about 58%; tested in S. cerevisiae
# A number is an active result; – = inactive; · = no result given. Rows were chosen to be rich in hits. Some 13% of all compounds tested hit in one or more screens of this group.
SMILES,L major viab,CHOP inh,RAM inhibit,WT yeast gro inh
OCCNc1nc(Nc2ccccc2)nc(Nc2ccccc2)n1,–,–,–,–
CCOC(=O)c1c(NC(=O)c2cc(C3CC3)on2)sc2c1CCCC2,·,·,·,–
CCc1cccc(OCCCn2ccnc2)c1,95,–,–,–
O=C(OCC(O)COC(=O)c1cccnc1)c1cccnc1,·,–,·,·
C/C(=N/NC(=O)c1ccc(Br)o1)C(C)C,–,–,–,–
O=C(C1CC1)N1CCC(c2nc(-c3ccc(S(=O)(=O)N4CCCC4)cc3)no2)CC1,53,–,–,–
Cc1ccc(NS(=O)(=O)c2ccc(N3CCN(c4ccc(O)cc4)CC3)c([N+](=O)[O-])c2)c(C)c1,97.7,73.3,–,–
CCOC(=O)CSc1nnc(-c2ccccc2)o1,–,–,–,–
COc1ccccc1C1CC(=O)NC(C)=C1C(=O)OC(C)C (stereo unspecified),–,–,–,–
O=[N+]([O-])c1ccc(C2CCCC/C2=N/OCc2ccccc2F)c([N+](=O)[O-])c1 (stereo unspecified),–,–,–,–
O=c1[nH]c(-c2ccccn2)nc2sc(-c3ccccc3)cc12,100.5,–,–,75.5
CSc1nc(N2CCN(CCO)CC2)c2sc3nc(-c4ccco4)c4c(c3c2n1)CCC4,·,·,·,93
COc1ccc(OC)c(CC(NC(C)=O)C(=O)NC2CCN(c3cc(C)nc4ncnn34)CC2)c1 (stereo unspecified),–,–,–,–
CCOC(=O)c1c(NC(C)=O)sc2c(OC)cccc12,–,–,–,–
S=C(NCC1CCCO1)N1CCN(c2nc(-c3ccc(Cl)cc3)cs2)CC1 (stereo unspecified),–,–,–,67.1
O=C(NC1CCc2ccccc21)C1CCN(S(=O)(=O)c2ccc(Cl)cc2)CC1 (stereo unspecified),–,–,–,–
CCOc1cc(/C=N\NC(=O)Cn2nc([N+](=O)[O-])cc2C)ccc1OCc1cccc2ccccc12,–,88,–,–
CN(C)C(=O)Cn1cnc2c(cnn2-c2ccccc2Cl)c1=O,–,89,–,–
O=C(NNC(=O)c1cc2cc3ccccc3nc2s1)c1cccc(Cl)c1,–,–,–,–
C/C(=C\C(=S)Nc1ccccc1)Nc1ccc2ccccc2c1,–,–,–,61.6
Cc1ccc(C)n1N1C(=O)/C(=C\c2ccc(Cl)cc2)SC1=S,–,–,–,–
CCc1nccn1C(=O)c1cnn2c(C(F)F)cc(-c3ccc(C)cc3)nc12,–,–,–,–
O=C(O)CCC(=O)NNC(=O)c1cccc(Br)c1,60,–,–,–
CC(=O)Nc1sc(N/N=C/c2ccc(O)cc2)nc1-c1ccc(C)cc1,·,–,·,·
CCCCCC(=O)Cc1cc(O)cc2c1C(=O)Oc1cc(O)c(C(=O)O)c(CCCCC)c1O2,·,–,·,·
SMILES,L major viab,CHOP inh,RAM inhibit,WT yeast gro inh
O=C(NC(=S)Nc1ccc(CN2CCOCC2)cc1)c1ccc([N+](=O)[O-])cc1Cl,100,–,–,–
CCOC(=O)Cc1csc(NC(=S)NC(=O)c2ccccc2Br)n1,–,–,8.6,–
CCN(CC(=O)NC(c1ccccc1)c1ccccc1)Cc1nc2ccccc2c(=O)[nH]1,54,–,–,–
Cc1c(-c2ccccc2)nc2ccccc2c1C(=O)Oc1ccc([N+](=O)[O-])cc1,50,–,–,–
NC(=O)NC(=O)COC(=O)c1ccc(Cl)c(S(=O)(=O)N(Cc2ccccc2)c2ccc(Cl)cc2)c1,–,–,10,–
O=c1c2ccccc2c(-c2ccccc2)nn1Cc1c(Cl)cccc1Cl,–,–,–,61
C/C(CCc1ccco1)=N/NC(=O)CCC(=O)Nc1ccc(Br)cc1,–,–,–,–
CC(C)(C)SCCNC(=O)Nc1ccccc1,54,–,–,–
CCOC(=O)C1=C(C)N(CC(C)C)C(=O)/C1=C\c1ccc(OCC(=O)Nc2ccccc2)cc1,81.1,–,–,–
CCCCOC(=O)c1ccc(NC(C)=O)cc1,–,–,–,–
COn1c(SCc2ccc(C)cc2C)nc2ccccc2c1=O,–,–,9.2,–
CCOC(=O)C1CCN(CC(=O)Nc2cc(S(=O)(=O)N3CCOCC3)ccc2C)CC1,–,–,–,–
C=CCn1c(NCc2ccccc2)nc2ccccc21,–,–,–,–
